Measured values as given in PubChem BioAssay (EPA / NIEHS).
“And” between values parts separate entries of the source, which are not always exact repeats. Equal values may be shown once. The source holds several records for some structures; these can differ, active in one and inactive in another. The source made the active and inactive calls. The calls were made as follows: active = hit-call score of the fitted dose curve at least 0.9, where 1 is the maximum; inactive = score below 0.9.

Assays:
[1] = APR_HepG2_P-H2AX_72hr: Apredica 72-hour HepG2 Assay for H2AX Phosphorylation (AID 2282916); details: imaging, actives raise or lower the signal;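 also: phospho-histone H2A.x immunostain intensity per cell marking DNA damage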
Outline: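 Human hepatoma HepG2 cells are dosed across ten concentrations (0.39 to 200 uM, 0.5% v/v DMSO) and incubated 72 hr. Phospho-histone H2A.x is then detected by antibody staining alongside c-Jun and Hoechst, and quantified by automated fluorescence imaging.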

[2] = APR_HepG2_MitoMembPot_72hr: Apredica 72-hour HepG2 Assay for Mitochondrial Membrane Potential (AID 2282917); details: imaging, actives raise or lower the signal
Outline: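 HepG2 cells exposed 72 h to compounds at 0.39–200 uM (0.5% v/v DMSO, duplicates); MitoTracker Red CMXRos 250 nM loaded 30 min before 3.7% formaldehyde fixation, imaged by HCS fluorescence. Bidirectional fit versus DMSO.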

[3] = APR_HepG2_MitoticArrest_72hr: Apredica 72-hour HepG2 Assay for Mitotic Arrest (AID 2282918); details: high-content imaging, actives raise or lower the signal
Outline: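 Using high-content imaging of fixed HepG2 cells, phospho-histone H3 signal was measured following a 72 hr incubation with ten-point compound dilutions up to 200 uM. DMSO served as the negative control and baseline for bidirectional curve fitting.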

[4] = APR_HepG2_MicrotubuleCSK_72hr: Apredica 72-hour HepG2 Assay for Microtubule CSK Stabilty (AID 2282919); details: HepG2 microtubule cytoskeleton, high-content imaging, actives raise or lower the signal
Outline: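 Ten-point dosing (0.39–200 uM, 0.5% DMSO) of HepG2 for 72 hr, with taxol as the cytoskeletal positive control. The cells were formaldehyde-fixed and then stained with alpha-tubulin/Cy5 and Hoechst. Imaging at 20x used a −2 um Z offset for tubulin.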

[5] = APR_HepG2_P-H2AX_24hr: Apredica 24-hour HepG2 Assay for H2AX Phosphorylation (AID 2282920); details: high-content imaging, actives raise or lower the signal
Outline: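 Human HepG2 liver cells, treated 24 hr with test chemicals (0.39–200 uM, final DMSO 0.5% v/v), are fixed and co-stained for phospho-H2A.x and c-Jun with Hoechst. Imaged intensity is fitted in both directions against DMSO controls.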

[6] = APR_HepG2_StressKinase_72hr: Apredica 72-hour HepG2 Assay for Stress Kinase (AID 2282921); details: HepG2 stress kinase (phospho-c-Jun) imaging, actives raise or lower the signal
Outline: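 After a 72 h compound treatment spanning 0.39 to 200 uM, formaldehyde-fixed cells are labelled for phosphorylated c-Jun and nuclei, imaged by automated fluorescence microscopy, and activity is fitted in both directions relative to DMSO controls.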

[7] = APR_HepG2_p53Act_72hr: Apredica 72-hour HepG2 Assay for p53 Activation (AID 2282923); details: high-content imaging, actives raise or lower the signal;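 also: average cellular p53 protein immunofluorescence intensity in HepG2 cells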
Outline: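 Imaging-based endpoint: after 72 hr compound exposure (up to 200 uM, 0.5% DMSO), fixed and permeabilized monolayers were labelled with anti-p53 antibody and imaged; signal change in either direction was fitted relative to DMSO controls.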

[8] = APR_HepG2_MitoMass_72hr: Apredica 72-hour HepG2 Assay for Mitochondrial Mass (AID 2282924); details: high-content imaging, actives raise or lower the signal;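 also: MitoTracker Red CMXRos stain intensity per cell imaged as mitochondrial mass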
Outline: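 Steps: treat HepG2 72 hr (0.39–200 uM, duplicate wells); load MitoTracker Red CMXRos, 250 nM, 30 min; fix with 3.7% formaldehyde, permeabilise with 0.5% Triton X-100; capture images, nuclei via Hoechst 33342; fit bidirectionally against DMSO.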

[9] = APR_HepG2_NuclearSize_72hr: Apredica 72-hour HepG2 Assay for Nuclear Size (AID 2282925); details: high-content imaging, actives raise or lower the signal
Outline: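 Compounds (0.39–200 uM, final DMSO 0.5%) were applied to HepG2 for 72 hr. Cells were then formaldehyde-fixed, permeabilized and labelled with Hoechst 33342. Nuclear diameter was quantified from six images per well.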

[10] = ATG_CRE_CIS: Attagene CIS-FACTORIAL HepG2 Assay for human cAMP Responsive Element (CRE) binding protein 3 (AID 2282926); details: HepG2 CRE cis-reporter, Attagene multiplexed mRNA; actives raise or lower the signal
Outline: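 Liver-derived HepG2, transfected with a CRE-containing reporter panel, exposed 24 h; transcript levels sized and quantified by capillary electrophoresis of labelled amplicons; signal changes either way referenced to vehicle.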

[11] = target: CCAAT/enhancer-binding protein beta (Homo sapiens) (UniProt P17676); experiment: ATG_C_EBP_CIS: Attagene CIS-FACTORIAL HepG2 Assay for human CCAAT/Enhancer Binding Protein (C/EBP) beta (AID 2282927); details: HepG2 Attagene cis-factorial transcription factor reporter; actives raise or lower the signal
Chain of CCAAT/enhancer-binding protein beta (Homo sapiens) (P17676 whole entry, looked up): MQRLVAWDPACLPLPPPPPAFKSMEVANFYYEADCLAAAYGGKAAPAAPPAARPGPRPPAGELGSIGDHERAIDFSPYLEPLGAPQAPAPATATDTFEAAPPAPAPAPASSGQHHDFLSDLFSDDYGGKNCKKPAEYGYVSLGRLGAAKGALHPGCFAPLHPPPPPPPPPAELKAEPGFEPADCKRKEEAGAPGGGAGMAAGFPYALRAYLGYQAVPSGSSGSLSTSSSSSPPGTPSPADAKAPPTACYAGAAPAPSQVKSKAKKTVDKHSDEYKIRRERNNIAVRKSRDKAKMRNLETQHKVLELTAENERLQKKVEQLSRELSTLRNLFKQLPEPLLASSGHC
Outline: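 Following a 24 h incubation with test chemical, transfected HepG2 cells yielded RNA whose reporter transcripts were quantified by RT-PCR and fluorescent capillary electrophoresis, with DMSO serving as baseline for bidirectional fitting.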

[12] = ATG_CMV_CIS: Attagene CIS-FACTORIAL HepG2 Assay for human CMV (Internal Marker) (AID 2282928); details: HepG2 CMV promoter reporter, transcription factor profiling; actives raise or lower the signal;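 also: endpoint acts as a background internal control marker rather than a target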
Outline: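 Fluorescence intensity of RT-PCR-derived reporter fragments, resolved by capillary electrophoresis, gives the signal. HepG2 liver cells bearing transfected cis-element reporters were treated 24 h; activity in either direction was fit relative to DMSO-treated controls.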

[13] = ATG_DR4_LXR_CIS: Attagene CIS-FACTORIAL HepG2 Assay for human Liver X Receptor (LXR), DR4 submotif (AID 2282929); details: HepG2 Attagene DR4 cis-reporter, mRNA transcription; actives raise or lower the signal
Outline: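 After transient transfection with multiplexed cis-promoter reporter units, HepG2 cells received test chemicals for 24 h. Reporter mRNA induction, detected by fluorescence after RT-PCR and capillary electrophoresis, was scored relative to DMSO.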

[14] = target: Aryl hydrocarbon receptor (Homo sapiens) (UniProt P35869); experiment: ATG_Ahr_CIS: Attagene CIS-FACTORIAL HepG2 Assay for human Aryl Hydrocarbon Receptor (Ahr) (AID 2282930); details: HepG2 AhR cis-factorial reporter transcription; actives raise or lower the signal
Chain of Aryl hydrocarbon receptor (Homo sapiens) (P35869 whole entry, looked up): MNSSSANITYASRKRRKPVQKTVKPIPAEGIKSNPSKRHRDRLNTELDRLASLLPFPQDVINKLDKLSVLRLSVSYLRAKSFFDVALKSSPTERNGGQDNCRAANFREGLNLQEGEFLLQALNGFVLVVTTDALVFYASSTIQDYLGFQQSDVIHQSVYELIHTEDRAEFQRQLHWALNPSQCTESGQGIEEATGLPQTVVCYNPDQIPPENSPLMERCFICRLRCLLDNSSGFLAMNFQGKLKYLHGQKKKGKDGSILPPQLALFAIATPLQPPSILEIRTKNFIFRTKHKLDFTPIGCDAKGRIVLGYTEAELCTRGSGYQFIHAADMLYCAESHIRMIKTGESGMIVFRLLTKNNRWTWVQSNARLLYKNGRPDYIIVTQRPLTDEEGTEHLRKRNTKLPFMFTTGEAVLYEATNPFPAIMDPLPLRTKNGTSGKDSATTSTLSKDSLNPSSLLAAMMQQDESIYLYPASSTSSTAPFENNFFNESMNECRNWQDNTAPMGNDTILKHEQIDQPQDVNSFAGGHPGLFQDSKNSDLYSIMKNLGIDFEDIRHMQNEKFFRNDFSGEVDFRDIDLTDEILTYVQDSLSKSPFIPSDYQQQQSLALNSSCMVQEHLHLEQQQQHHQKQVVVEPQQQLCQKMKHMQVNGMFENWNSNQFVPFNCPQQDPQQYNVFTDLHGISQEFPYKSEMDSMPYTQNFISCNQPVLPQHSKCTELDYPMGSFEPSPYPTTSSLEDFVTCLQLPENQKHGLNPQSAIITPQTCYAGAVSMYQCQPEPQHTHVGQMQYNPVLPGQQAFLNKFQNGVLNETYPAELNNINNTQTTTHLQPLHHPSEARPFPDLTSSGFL
Outline: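 Values derive from bidirectional fitting against DMSO negative control. Underlying signal: cis-element reporter mRNA in transiently transfected HepG2, harvested 24 h post-dose and measured by RT-PCR plus capillary electrophoresis.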

[15] = ATG_AP_1_CIS: Attagene CIS-FACTORIAL HepG2 Assay for human Activator Protein 1 (AP-1) (AID 2282931); details: HepG2 Attagene cis-factorial AP-1 reporter mRNA; actives raise or lower the signal
Outline: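 After 24 h incubation with test chemical, RNA from transfected HepG2 cells was reverse-transcribed, amplified, fluorescently labelled and digested before capillary electrophoresis. Reporters were driven by cis-regulatory promoters; activity fitted bidirectionally versus DMSO.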

[16] = ATG_AP_2_CIS: Attagene CIS-FACTORIAL HepG2 Assay for human Activator Protein 2 (AP-2) (AID 2282932); details: HepG2 AP-2 cis-reporter, Attagene transcription factor profiling; actives raise or lower the signal
Outline: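 Cells (HepG2) transfected with promoter-driven reporter constructs, treated 24 h. Total RNA reverse-transcribed, reporter cDNA PCR-amplified, FAM-labelled by primer extension, digested, resolved by capillary electrophoresis. Activity fitted both directions versus DMSO.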

[17] = ATG_BRE_CIS: Attagene CIS-FACTORIAL HepG2 Assay for human Bone Morphogenetic Protein (BMP) Response Element (BRE) (AID 2282933); details: HepG2 BMP response element reporter, Attagene transcription factor profiling; actives raise or lower the signal
Outline: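 HepG2 cells transiently transfected with CIS reporter units (endogenous TF activity, BMP response element), dosed 24 h. Reporter mRNA quantified by RT-PCR, fluorescent labelling and capillary electrophoresis; bidirectional fit vs DMSO baseline.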

[18] = target: Retinoic acid receptor alpha (Homo sapiens) (UniProt P10276); experiment: ATG_DR5_RAR_CIS: Attagene CIS-FACTORIAL HepG2 Assay for human Retinoic Acid Receptor Alpha (RARE), DR5 submotif (AID 2282934); details: HepG2 Attagene cis-factorial RARE DR5 reporter, mRNA; actives raise or lower the signal;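 as to AC50: reporter responds to endogenous RAR alpha beta and gamma in HepG2 not RARA alone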
Chain of Retinoic acid receptor alpha (Homo sapiens) (P10276 whole entry, looked up): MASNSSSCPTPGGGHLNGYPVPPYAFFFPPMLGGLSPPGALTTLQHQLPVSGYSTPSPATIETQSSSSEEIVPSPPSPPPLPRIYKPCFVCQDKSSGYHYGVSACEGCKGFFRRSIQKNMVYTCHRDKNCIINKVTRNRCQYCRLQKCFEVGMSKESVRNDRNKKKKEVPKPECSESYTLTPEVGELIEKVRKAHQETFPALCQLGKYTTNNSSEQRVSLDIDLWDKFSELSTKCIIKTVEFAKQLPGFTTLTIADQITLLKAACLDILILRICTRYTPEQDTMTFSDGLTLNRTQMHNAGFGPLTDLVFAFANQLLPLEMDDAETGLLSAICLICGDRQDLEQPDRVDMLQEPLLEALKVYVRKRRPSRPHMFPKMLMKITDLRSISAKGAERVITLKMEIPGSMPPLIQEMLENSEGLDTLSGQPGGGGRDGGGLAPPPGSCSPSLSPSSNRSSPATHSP
Outline: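 Endpoint fitted in both directions relative to DMSO as negative control. It reflects DR5 cis-element reporter mRNA induction in transiently transfected HepG2 cells, measured 24 h after dosing through RT-PCR and fluorescent capillary electrophoresis.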

[19] = target: Transcription factor E2F1 (Homo sapiens) (UniProt Q01094); experiment: ATG_E2F_CIS: Attagene CIS-FACTORIAL HepG2 Assay for human E2F Transcription Factor 1 (AID 2282935); details: HepG2 Attagene cis-reporter, E2F reporter RNA transcripts; actives raise or lower the signal
Chain of Transcription factor E2F1 (Homo sapiens) (Q01094 whole entry, looked up): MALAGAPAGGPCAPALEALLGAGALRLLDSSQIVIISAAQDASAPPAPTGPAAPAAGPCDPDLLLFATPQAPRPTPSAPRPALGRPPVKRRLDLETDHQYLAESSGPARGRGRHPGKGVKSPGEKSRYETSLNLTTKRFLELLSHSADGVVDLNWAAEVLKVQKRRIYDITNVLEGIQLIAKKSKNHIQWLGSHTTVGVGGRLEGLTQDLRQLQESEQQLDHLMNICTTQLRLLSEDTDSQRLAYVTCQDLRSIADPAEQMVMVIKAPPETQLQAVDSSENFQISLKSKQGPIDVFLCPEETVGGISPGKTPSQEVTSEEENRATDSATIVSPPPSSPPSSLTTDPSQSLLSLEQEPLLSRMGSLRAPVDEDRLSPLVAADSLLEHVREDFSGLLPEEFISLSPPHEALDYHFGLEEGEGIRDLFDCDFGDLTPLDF
Outline: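 First, HepG2 cells were transfected with reporter transcription units. Next, they were dosed for 24 h. Then RNA was isolated, converted to cDNA, PCR-amplified, FAM-labeled, HpaI-digested and analyzed by capillary electrophoresis.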

[20] = APR_HepG2_StressKinase_24hr: Apredica 24-hour HepG2 Assay for Stress Kinase (AID 2282922); details: HepG2 stress kinase (phospho-c-Jun) imaging, actives raise or lower the signal
Outline: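 After 24 hr compound treatment (up to 200 uM, final DMSO 0.5% v/v), HepG2 cells are fixed and multiplex-labeled; phospho-c-Jun intensity is captured by high-content fluorescence imaging and analyzed relative to DMSO.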

Measured: AC50

NS(=O)(=O)C(F)(F)C(F)(F)C(F)(F)C(F)(F)C(F)(F)C(F)(F)C(F)(F)C(F)(F)F
inactive: [4] | [6] | [8] | [9] | [11] | [13] | [14] | [16] | [18] | [19]
active: [1] 99.3 µM | [2] 102 µM | [3] 77.9 µM | [5] 100 µM | [7] 61.7 µM | [10] 44.3 µM and 40.2 µM and 32.2 µM | [11] 36.3 µM and 24.3 µM | [12] 40.4 µM and 227 µM and 21.6 µM | [13] 33.4 µM and 105 µM | [15] 29.9 µM and 262 µM and 17 µM | [17] 45.4 µM and 248 µM and 15.5 µM | [18] 40.4 µM and 29.7 µM

O=S(=O)(O)C(F)(F)C(F)(F)C(F)(F)C(F)(F)C(F)(F)C(F)(F)F
not listed: [15] | [18] | [19]
inactive: all other assays above

COc1ccc(O)c(C(C)(C)C)c1
active: [10] 100 µM | [11] 100 µM | [12] 83.1 µM
not listed: [15]
inactive: all other assays above

Cc1ccccc1CO[C@@H]1C[C@@]2(C(C)C)CC[C@]1(C)O2
not listed: [7] | [19]
inactive: all other assays above

CCOP(=S)(OCC)SCSC(C)(C)C
inactive: [1] | [2] | [3] | [4] | [5] | [6] | [20] | [7] | [8] | [9] | [10] | [11] | [12] | [13] | [14] | [15] | [16] | [17] | [19]
active: [13] 10.6 µM | [14] 78.2 µM
